Test results reported in the supplement of paper PMC12669032.

Legend:
Assay in all cases: growth AUC relative to DMSO control (median of replicates) (fraction); higher = more growth (less inhibition), active = hit call of the paper
Details in all cases: 20 µM; 24 h;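 active = AUC reduced over 20% with Padj below 0.05 in at least 2 of 3 replicates; inactive = otherwise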
Akkermansia muciniphila = test system: Akkermansia muciniphila
Procedure, shortened: (§1)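 For each compound at 20 µM (1% DMSO), gut bacterial monocultures seeded at OD600 0.05 grew anaerobically in mGAM at 37 °C in round-bottom 96-well plates. Hourly OD600 readings over 24 h gave growth curves whose minimum OD was set to 0. Area under these curves was normalised to the plate median of solvent-only wells, or to row and column medians on the industrial chemical plate. Values are medians of three biological replicates grown on separate days.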

Bacteroides caccae = test system: Bacteroides caccae
Procedure, shortened: as §1

Bacteroides clarus = test system: Bacteroides clarus
Procedure, shortened: as §1

Bacteroides dorei = test system: Bacteroides dorei
Procedure, shortened: as §1

Bacteroides stercoris = test system: Bacteroides stercoris
Procedure, shortened: as §1

[1] = test system: Bacteroides thetaiotaomicron
Procedure, shortened: as §1

Bacteroides uniformis = test system: Bacteroides uniformis
Procedure, shortened: as §1

[2] = test system: Bifidobacterium longum subsp. longum
Procedure, shortened: as §1

Clostridium difficile = test system: Clostridium difficile
Procedure, shortened: as §1

Collinsella aerofaciens = test system: Collinsella aerofaciens
Procedure, shortened: as §1

Measured: growth AUC

O=C(OC1CCCCC1)c1ccccc1C(=O)OC1CCCCC1
inactive: Akkermansia muciniphila 1 | Bacteroides caccae 0.967 | Bacteroides clarus 0.997 | Bacteroides dorei 0.985 | Bacteroides stercoris 1.09 | [1] 0.951 | Bacteroides uniformis 0.985 | [2] 1 | Clostridium difficile 0.995 | Collinsella aerofaciens 0.943

CCCN(CCOc1c(Cl)cc(Cl)cc1Cl)C(=O)n1ccnc1
inactive: Akkermansia muciniphila 1.05 | Bacteroides caccae 0.886 | Bacteroides clarus 0.967 | Bacteroides dorei 0.941 | Bacteroides stercoris 1.14 | [1] 0.869 | Bacteroides uniformis 0.836 | [2] 0.89 | Clostridium difficile 0.982 | Collinsella aerofaciens 1.02

CCOC(=O)c1cn2nc(OP(=S)(OCC)OCC)cc2nc1C
inactive: Akkermansia muciniphila 1.14 | Bacteroides caccae 0.973 | Bacteroides clarus 0.945 | Bacteroides dorei 0.904 | Bacteroides stercoris 0.876 | [1] 0.991 | Bacteroides uniformis 0.834 | [2] 1.05 | Clostridium difficile 0.988 | Collinsella aerofaciens 0.967

CCOP(=O)(NC(C)C)Oc1ccc(S(C)(=O)=O)c(C)c1 (stereo not given)
inactive: Akkermansia muciniphila 1.03 | Bacteroides caccae 1.01 | Bacteroides clarus 1.04 | Bacteroides dorei 1.04 | Bacteroides stercoris 1.05 | [1] 1.02 | Bacteroides uniformis 1.01 | [2] 0.986 | Clostridium difficile 1.04 | Collinsella aerofaciens 1.01

CNC(=O)Oc1cc(C)cc(C(C)C)c1
inactive: Akkermansia muciniphila 0.995 | Bacteroides caccae 0.969 | Bacteroides clarus 0.982 | Bacteroides dorei 0.973 | Bacteroides stercoris 0.938 | [1] 0.967 | Bacteroides uniformis 1.04 | [2] 1.19 | Clostridium difficile 0.93 | Collinsella aerofaciens 0.952

CC(C)(C)C(O)(CCc1ccc(Cl)cc1)Cn1cncn1 (stereo not given)
inactive: Akkermansia muciniphila 0.856 | Bacteroides caccae 0.965 | Bacteroides clarus 1.01 | Bacteroides dorei 1.03 | Bacteroides stercoris 1.1 | [1] 0.98 | Bacteroides uniformis 0.959 | [2] 0.956 | Clostridium difficile 1.06 | Collinsella aerofaciens 1.06

N#Cc1nn(-c2c(Cl)cc(C(F)(F)F)cc2Cl)c(N)c1S(=O)C(F)(F)F (stereo not given)
inactive: Akkermansia muciniphila 1.07 | Bacteroides caccae 0.964 | Bacteroides clarus 0.881 | Bacteroides dorei 0.897 | Bacteroides stercoris 0.95 | [1] 0.986 | Bacteroides uniformis 0.895 | [2] 0.951 | Clostridium difficile 0.966 | Collinsella aerofaciens 1.04

CC1(C(=O)Nc2ccc(O)c(Cl)c2Cl)CCCCC1
inactive: Akkermansia muciniphila 0.827 | Bacteroides caccae 0.986 | Bacteroides clarus 0.954 | Bacteroides dorei 0.995 | Bacteroides stercoris 0.952 | [1] 0.94 | Bacteroides uniformis 0.962 | [2] 0.978 | Clostridium difficile 0.98 | Collinsella aerofaciens 0.995

O=c1[nH]c(Cl)c(Cl)cc1Cl
inactive: Akkermansia muciniphila 0.98 | Bacteroides caccae 1.04 | Bacteroides clarus 0.967 | Bacteroides dorei 0.991 | Bacteroides stercoris 1.05 | [1] 1.11 | Bacteroides uniformis 0.978 | [2] 0.981 | Clostridium difficile 0.95 | Collinsella aerofaciens 1.01

Clc1cc(Cl)c(Cl)c(Cl)c1
inactive: Akkermansia muciniphila 0.953 | Bacteroides caccae 0.971 | Bacteroides clarus 0.989 | Bacteroides dorei 0.957 | Bacteroides stercoris 0.887 | [1] 0.997 | Bacteroides uniformis 1.02 | [2] 1 | Clostridium difficile 0.977 | Collinsella aerofaciens 0.922

CCCSP(=S)(OCC)Oc1ccc(Cl)cc1Cl (stereo not given)
inactive: Akkermansia muciniphila 1.06 | Bacteroides caccae 0.796 | Bacteroides clarus 1.05 | Bacteroides dorei 0.98 | Bacteroides stercoris 1.41 | [1] 0.961 | Bacteroides uniformis 1.01 | [2] 1.07 | Clostridium difficile 1.05 | Collinsella aerofaciens 0.965

CSc1nc(N=[N+]=[N-])nc(NC(C)C)n1
inactive: Akkermansia muciniphila 0.963 | Bacteroides caccae 1.04 | Bacteroides clarus 0.993 | Bacteroides dorei 1.04 | Bacteroides stercoris 0.975 | [1] 1.02 | Bacteroides uniformis 1.07 | [2] 0.849 | Clostridium difficile 1.02 | Collinsella aerofaciens 0.998

Oc1ccccc1-c1ccccc1
inactive: Akkermansia muciniphila 1.03 | Bacteroides caccae 1.04 | Bacteroides clarus 1.03 | Bacteroides dorei 1.02 | Bacteroides stercoris 1.04 | [1] 1.01 | Bacteroides uniformis 1.01 | [2] 0.965 | Clostridium difficile 1.04 | Collinsella aerofaciens 1.01

OCC(O)CCl (stereo not given)
inactive: Akkermansia muciniphila 1.01 | Bacteroides caccae 1.01 | Bacteroides clarus 0.998 | Bacteroides dorei 1.01 | Bacteroides stercoris 1.02 | [1] 0.984 | Bacteroides uniformis 1 | [2] 0.965 | Clostridium difficile 1.01 | Collinsella aerofaciens 1.01

CCOC(=O)COc1cc(-c2nn(C)c(OC(F)F)c2Cl)c(F)cc1Cl
inactive: Akkermansia muciniphila 0.977 | Bacteroides caccae 0.974 | Bacteroides clarus 0.986 | Bacteroides dorei 0.99 | Bacteroides stercoris 0.965 | [1] 1.01 | Bacteroides uniformis 1.04 | [2] 1.03 | Clostridium difficile 1.02 | Collinsella aerofaciens 1.04

OCC1C(CO)C2(Cl)C(Cl)=C(Cl)C1(Cl)C2(Cl)Cl (stereo not given)
active: Bacteroides caccae 0.721 | [1] 0.799 | Bacteroides uniformis 0.275
inactive: Akkermansia muciniphila 0.817 | Bacteroides clarus 0.818 | Bacteroides dorei 0.859 | Bacteroides stercoris 0.259 | [2] 1.04 | Clostridium difficile 0.901 | Collinsella aerofaciens 0.947

CCCN(CCC)c1c([N+](=O)[O-])cc(C(F)(F)F)cc1[N+](=O)[O-]
inactive: Akkermansia muciniphila 1.02 | Bacteroides caccae 1.02 | Bacteroides clarus 1.04 | Bacteroides dorei 1.03 | Bacteroides stercoris 1.05 | [1] 0.976 | Bacteroides uniformis 1.01 | [2] 1.1 | Clostridium difficile 1 | Collinsella aerofaciens 1.01

CC(=NCc1ccc(Cl)nc1)NC#N
inactive: Akkermansia muciniphila 1.01 | Bacteroides caccae 1.02 | Bacteroides clarus 1.05 | Bacteroides dorei 1.04 | Bacteroides stercoris 1.1 | [1] 0.99 | Bacteroides uniformis 1.03 | [2] 1.02 | Clostridium difficile 1.03 | Collinsella aerofaciens 1.02

Clc1c(Cl)c(Cl)c(Cl)c(Cl)c1Cl
inactive: Akkermansia muciniphila 0.994 | Bacteroides caccae 1.01 | Bacteroides clarus 1 | Bacteroides dorei 1.04 | Bacteroides stercoris 1.08 | [1] 1 | Bacteroides uniformis 0.992 | [2] 0.981 | Clostridium difficile 1 | Collinsella aerofaciens 1.06

CCOc1cc(C(C)(C)C)ccc1C1COC(c2c(F)cccc2F)=N1 (stereo not given)
inactive: Akkermansia muciniphila 0.955 | Bacteroides caccae 0.941 | Bacteroides clarus 1 | Bacteroides dorei 1.03 | Bacteroides stercoris 1.23 | [1] 0.978 | Bacteroides uniformis 0.958 | [2] 1.02 | Clostridium difficile 0.942 | Collinsella aerofaciens 0.987

CCC(C)[C@H]1O[C@]2(C=C[C@@H]1C)C[C@@H]1C[C@@H](C/C=C(\C)[C@@H](O[C@H]3C[C@H](OC)[C@@H](O[C@H]4C[C@H](OC)[C@@H](O)[C@H](C)O4)[C@H](C)O3)[C@@H](C)/C=C/C=C3\CO[C@@H]4[C@H](O)C(C)=C[C@@H](C(=O)O1)[C@]34O)O2.CO[C@H]1C[C@H](O[C@H]2[C@H](C)O[C@@H](O[C@@H]3/C(C)=C/C[C@@H]4C[C@@H](C[C@]5(C=C[C@H](C)[C@@H](C(C)C)O5)O4)OC(=O)[C@@H]4C=C(C)[C@@H](O)[C@H]5OC/C(=C\C=C\[C@@H]3C)[C@]54O)C[C@@H]2OC)O[C@@H](C)[C@@H]1O (stereo not given in full)
inactive: Akkermansia muciniphila 1.22 | Bacteroides caccae 0.965 | Bacteroides clarus 1.07 | Bacteroides dorei 0.965 | Bacteroides stercoris 0.915 | [1] 1.01 | Bacteroides uniformis 1.01 | [2] 0.919 | Clostridium difficile 0.952 | Collinsella aerofaciens 0.996

CC(COc1ccc(Oc2ccccc2)cc1)Oc1ccccn1 (stereo not given)
inactive: Akkermansia muciniphila 0.989 | Bacteroides caccae 0.949 | Bacteroides clarus 0.98 | Bacteroides dorei 1.01 | Bacteroides stercoris 0.78 | [1] 0.993 | Bacteroides uniformis 0.994 | [2] 1.04 | Clostridium difficile 0.99 | Collinsella aerofaciens 0.994

Cc1cc(C)nc(NC(=O)NS(=O)(=O)c2ccccc2C(=O)OC2COC2)n1
active: [1] 0.752
inactive: Akkermansia muciniphila 1.03 | Bacteroides caccae 0.952 | Bacteroides clarus 0.973 | Bacteroides dorei 0.945 | Bacteroides stercoris 1.04 | Bacteroides uniformis 1.03 | [2] 0.858 | Clostridium difficile 1.05 | Collinsella aerofaciens 0.98

C[n+]1ccc(-c2cc[n+](C)cc2)cc1.O.[Cl-].[Cl-]
inactive: Akkermansia muciniphila 0.705 | Bacteroides caccae 0.846 | Bacteroides clarus 1 | Bacteroides dorei 0.996 | Bacteroides stercoris 0.996 | [1] 0.996 | Bacteroides uniformis 1.03 | [2] 1.02 | Clostridium difficile 0.947 | Collinsella aerofaciens 0.947

Nc1cc(Cl)cc(Cl)c1
inactive: Akkermansia muciniphila 1.1 | Bacteroides caccae 0.895 | Bacteroides clarus 1.04 | Bacteroides dorei 1.03 | Bacteroides stercoris 1.33 | [1] 1.01 | Bacteroides uniformis 1.04 | [2] 1.08 | Clostridium difficile 1 | Collinsella aerofaciens 0.984

O=C(O)CCCOc1ccc(Cl)cc1Cl
inactive: Akkermansia muciniphila 0.929 | Bacteroides caccae 1.04 | Bacteroides clarus 0.978 | Bacteroides dorei 1.02 | Bacteroides stercoris 0.922 | [1] 1.02 | Bacteroides uniformis 1.07 | [2] 1.06 | Clostridium difficile 1.01 | Collinsella aerofaciens 0.984

CNC(=O)CSP(=S)(OC)OC
inactive: Akkermansia muciniphila 1.19 | Bacteroides caccae 1 | Bacteroides clarus 0.994 | Bacteroides dorei 0.901 | Bacteroides stercoris 0.954 | [1] 1.01 | Bacteroides uniformis 1 | [2] 1.01 | Clostridium difficile 0.978 | Collinsella aerofaciens 0.974

O=S(=O)(c1ccc(O)cc1)c1ccc(O)cc1
inactive: Akkermansia muciniphila 0.921 | Bacteroides caccae 0.97 | Bacteroides clarus 1 | Bacteroides dorei 1.01 | Bacteroides stercoris 0.977 | [1] 0.996 | Bacteroides uniformis 0.987 | [2] 0.949 | Clostridium difficile 0.997 | Collinsella aerofaciens 0.976
